Source: PubChem BioAssay (NCI)
Compounds without any hit were thinned out: in the full panel of roughly 79,000, 15% have a hit. Values without a mark were called inactive. Activity calls are given as the source filed them. No stated cut-off is given here; in the data, active means growth inhibition above about 70%; inactive means the rest.

Key:
[1] = NCI Yeast Anticancer Drug Screen. Data for the rad50 strain (AID 155);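 further: 0% = growth of vehicle-only cultures of the same strain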; details: S. cerevisiae rad50 strain growth inhibition; at 50.0 µM; hits give high values
How it was run: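 Inhibition values express reduced yeast growth in compound-treated cultures relative to vehicle-treated controls.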

[2] = NCI Yeast Anticancer Drug Screen. Data for the mec2-1 strain (AID 157); details: S. cerevisiae mec2-1 strain, at 50.0 µM, hits give high values
How it was run: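 Each compound was tested on mec2-1 yeast, a strain altered in DNA damage repair or cell cycle control. Growth inhibition is reported relative to vehicle.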

[3] = NCI Yeast Anticancer Drug Screen. Data for the cln2 rad14 strain (AID 165);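 further: 0% = growth equal to vehicle treated cultures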; details: S. cerevisiae cln2 rad14 strain, at 50.0 µM, hits give high values
How it was run: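 Test compounds were added to cln2 rad14 yeast cultures; inhibition of growth was then determined by comparison with vehicle treatment.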

[4] = NCI Yeast Anticancer Drug Screen. Data for the bub3 strain (AID 167); details: S. cerevisiae bub3 mutant strain, at 50.0 µM, hits give high values
How it was run: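 Steps: expose the mutant yeast strain to compound; grow alongside vehicle-treated cultures; measure growth; express inhibition against the vehicle cultures.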

[5] = NCI Yeast Anticancer Drug Screen. Data for the mlh1 rad18 strain (AID 175); details: S. cerevisiae mlh1 rad18 strain growth inhibition; at 50.0 µM; hits give high values
How it was run: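 Inhibition values reflect reduced growth of mutant yeast versus vehicle-treated controls following compound exposure; the mutations affect DNA damage repair.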

[6] = NCI Yeast Anticancer Drug Screen. Data for the sgs1 mgt1 strain (AID 161);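 further: 0% = growth of cultures given vehicle only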; details: S. cerevisiae sgs1 mgt1 strain, at 50.0 µM, hits give high values
How it was run: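 Inhibition of yeast growth, normalised to vehicle-treated controls, is reported for a strain bearing genetic alterations in DNA damage repair.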

SMILES | growth inhibition [1] | growth inhibition [2] | growth inhibition [3] | growth inhibition [4] | growth inhibition [5] | growth inhibition [6] [%]
O=C(Nc1cccc(Cl)c1)c1cc2cc(N=Nc3ccc(Br)cc3)ccc2oc1=O | 36.4% | 33.6% | 29.1% | 9.45% | 18.2% | –
CCCOC(=O)/C=C(\Cl)C(=O)OCCC | -0.95% | 4.15% | -23.2% | -45.6% | -5.8% | –
Clc1nc(Cl)c2ncn(C3CCCCO3)c2n1 (stereo not given) | 26.4% | 26.1% | 4.6% | 38.2% | 14.3% | –
NCC1CCCCO1 (stereo not given) | 7% | 5.1% | -4.1% | -16.7% | -4.65% | –
CN(C)c1ccc2c(c1)C(O)c1ccccc1-2 (stereo not given) | -7.3% | -6.55% | -0.65% | 19.4% | 0.7% | –
CCOC(=O)C1=C(C(=O)c2ccc(OC)cc2)C(c2cccc([N+](=O)[O-])c2)C(C(=O)c2ccc(OC)cc2)=C(C(=O)OCC)N1 | -30.8% | -1.6% | -2.85% | -6.45% | 2% | –
CN(C)c1ccc(C=Nc2ccc3c(c2)C(N2CCOCC2)c2ccccc2-3)cc1 (stereo not given) | -14.7% | -7% | -5.3% | -15.8% | 0.35% | –
OCCN1CCN(C2=Nc3cccnc3Nc3cscc32)CC1 | -41.2% | -1.15% | -9.75% | -5.05% | -8.75% | –
O=C(O)/C=C/C=C/c1ccccc1 | 8.9% | 8.95% | -2.7% | 16.4% | 32.8% | –
O=c1[nH]c2ccccc2nc1/C=C(\O)c1ccc([N+](=O)[O-])cc1 | 1.55% | -10.6% | 25.7% | -22.4% | 1.6% | –
CC12CCC3c4ccc(O)cc4CCC3C1CC(OC1OC(C(=O)O)C(O)C(O)C1O)C2O (stereo not given) | 31.6% | 5.9% | 2.4% | 2.4% | 22.2% | –
C/C(CC(=O)Nc1ccc(Cl)c(Cl)c1)=N/NC(=O)C[n+]1ccccc1 | 16.8% | 5.15% | -19.6% | 5.85% | 29.2% | –
CC(C(=O)O)n1c(=O)ssc1=O (stereo not given) | 1.95% | 3.05% | -9.25% | -8.7% | 0% | –
CCN(CC)C1Oc2cc3c(cc2C(c2cc(OC)c(O)c(OC)c2)C1C)OCO3 (stereo not given) | -14.6% | -23.9% | 3.35% | -7.1% | 3.85% | –
Cc1cc2ncn(CO)c2cc1C | -4.5% | -0.2% | -7.4% | 20% | 0.75% | –
CCCCCC(C)(O)CCC (stereo not given) | -5.9% | -6.65% | -3.45% | 6.9% | -3.55% | –
Cc1ncc(Cl)c2cc3ccccc3cc12 | -2.4% | 2.1% | – | -3.25% | -7.55% | -0.7
O=C(C(=NC12CC3CC(CC(C3)C1)C2)NNc1ccc([N+](=O)[O-])cc1[N+](=O)[O-])C(Br)C(=O)c1ccccc1 (stereo not given) | 47.2% | 45.9% | 3.25% | 51.5% | 39.9% | –
O=C1/C(=C/c2ccccc2)CN(C(=O)/C=C/c2ccccc2)C/C1=C\c1ccccc1 | -23.6% | -19.8% | -8.15% | -11.6% | -33.2% | –

SMILES | growth inhibition [1] | growth inhibition [2] | growth inhibition [3] | growth inhibition [4] | growth inhibition [5] | growth inhibition [6] [%]
Cc1cc(Cl)c2c(c1)C(=O)C(C)C2.[Cu+2] (stereo not given) | -13.1% | -10.2% | -26.4% | -6.65% | -6.2% | –
c1ccc(CC[n+]2ccncc2)cc1 | -8.75% | 6.8% | -10.2% | 7.15% | -17.3% | –
[N-]=[N+]=Nc1ccc(S(=O)(=O)Oc2cc(OS(=O)(=O)c3ccc(N=[N+]=[N-])cc3)cc(OS(=O)(=O)c3ccc(N=[N+]=[N-])cc3)c2)cc1 | 4% | 16.1% | 8% | -5.9% | 14.1% | –
CC1=C(CO)C(=O)O[C@@H]([C@@H](C)[C@H]2CC[C@H]3[C@@H]4C[C@H]5O[C@]56[C@@H](O)C=CC(=O)[C@]6(C)[C@H]4CC[C@]23C)C1 | 86.2% (active) | 89.2% (active) | 83.3% (active) | 89.7% (active) | 85% (active) | –
O=C(O)c1nc(Cl)c(Cl)[nH]c1=O | -15.3% | -29.6% | -65.6% | 2.5% | 3.6% | –
CCOC(=O)c1ccc(N=c2sc3ccccc3nc2Nc2ccc(C(=O)OCC)cc2)cc1 | 2.75% | -3.95% | 34% | 2.3% | 10.9% | –
O=C1/C(=C/c2ccc3c(c2)OCO3)CC/C1=C\c1ccc2c(c1)OCO2 | -10.2% | 5.35% | -55.6% | -13.7% | -26.9% | –
CCOC(=O)CCC(NC(=O)c1ccc(Nc2nc3ccccc3nc2-c2cccs2)cc1)C(=O)OCC (stereo not given) | 7.1% | 4.3% | 14.8% | 9.2% | -34.7% | –
CCOc1ccc(N2C(C#N)c3ccccc3OC2c2ccccc2O)cc1 (stereo not given) | 3.65% | 46.1% | -5.2% | 32.5% | 11.6% | –
CC1=NN(c2ccccc2)C(=O)C1=C1SCCCS1 | -14.2% | -25.4% | 16.4% | -4.9% | 1.8% | –
Nc1ccc(F)cc1 | -22.1% | -1.5% | -19.6% | -3.05% | -31.9% | –
N=c1ccccn1CC(O)COc1ccccc1 (stereo not given) | -11.2% | -9.6% | 1.1% | 4.2% | -5.8% | –
COc1cc(-c2cc(=O)c3c(O)c(OC)c(OC)cc3o2)ccc1O | -34.3% | -40.2% | -22.1% | -36.6% | -41.5% | –
CC(=O)c1cccc(OC(=O)c2ccccc2)c1 | 23.5% | 8.3% | 10.7% | 45.1% | 30.8% | –
O=[N+]([O-])c1ccc(CSc2ncnc3c2ncn3C2OC(CO)C(O)C2O)cc1 (stereo not given) | 10.7% | 22.6% | -7.35% | -4.05% | -17.4% | –
CCOC(=O)C(C)(C(=O)OCC)C(C)Cc1cccc2ccccc12 (stereo not given) | -12.6% | – | -31.4% | -7.15% | -3.6% | -4.45
CC1=C(C(=O)Nc2ccccc2)C(c2ccccc2)C(C(=O)Nc2ccccc2)=C(C)N1 | 4.2% | – | 18.4% | 0.55% | 22.4% | 14.5
CCCCCc1cc[n+](CC(=O)c2ccccc2)cc1 | 4.45% | – | -62.7% | -10.4% | 12.8% | -12.1
Cn1c(N)c(N=O)c(=O)n(C)c1=O | -28.9% | – | -12.8% | -5.65% | -9.9% | -1.6
